In PubChem BioAssay AID1789 (The Scripps Research Institute Molecular Screening Center, 2009):
“And” between values parts separate entries of the source, which are not always exact repeats. Identical values can stand only once. The whole screen tested about 290,000 compounds, of which about 2,700 (0.93%) were called active. What follows is part of a selection rich in actives, with near analogues and random picks from the rest. Values without a mark were called inactive.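 How the source made its calls: active means inhibition above the screen-wide mean plus 3 SD, computed separately per campaign (cut at about 16% in these data); inactive means the rest.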

System: Heat shock protein HSP 90 (rabbit reticulocyte lysate; luciferase refolding)
Assay: inhibitors of HSP90 chaperone activity – cell lysate, luminescence, primary screen (AID 1789);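 further: 0% = DMSO wells and 100% = 60 µM geldanamycin wells; inhibitors lower the luminescence because luciferase stays unfolded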
Conditions: 3 h, at 5.6 µM, active compounds read high

| SMILES | inhibition |
| --- | --- |
| O=C(Cn1c[n+](CC(=O)c2ccc([N+](=O)[O-])cc2)cn1)c1ccc([N+](=O)[O-])cc1 | 17.4% (active) and 20.8% (active) |
| CC(=O)Nc1ccc(-c2nc3ccccc3o2)cc1 | 2.88% |
| COc1ccc(CNC(=O)CCN2C(=O)c3ccccc3C2=O)cc1 | 3.06% |
| COC(=O)c1ccc(Nc2ncnc3sccc23)cc1 | -0.64% |
| O=C(CCc1nc2ccccc2c(=O)[nH]1)OCC(=O)c1cccc(Cl)c1 | -0.45% |
| Cc1sc2nc(CSCC(=O)Nc3c(Cl)cccc3Cl)[nH]c(=O)c2c1C | 35.8% (active) |
| CC(CC(=O)Nc1ccc(F)cc1F)S(=O)(=O)c1ccc2c(c1)NC(=O)CO2 (stereo not given) | -2.21% |
| Cc1cc(C(=O)COC(=O)C2CC2)c(C)n1-c1ccc(F)cc1 | 84.2% (active) |
| CN(Cc1ccccc1)C(=O)C(=O)c1cn(CC(=O)N2CCCC2)c2ccccc12 | -3.8% |
| Cc1ccc(NS(=O)(=O)c2ccc(C)c(NC(=O)COc3ccc4ccccc4c3)c2)c(C)c1 | 3.5% |
| C/C(=N\Nc1nncc2ccccc12)c1ccc(Cl)c([N+](=O)[O-])c1 | 3.18% |
| O=C(CCN1C(=O)C2C3CCC(C3)C2C1=O)Nc1ccc(Cl)cc1Cl (stereo not given) | -1.86% |
| COc1cccc(/C=C/c2ccc3ccccc3n2)c1OC(C)=O | 26.1% (active) |
| CC1CCN(CC(O)COc2ccc(C(=O)c3ccccc3)cc2)CC1 (stereo not given) | -4.35% |
| CCOc1ccccc1C(=O)NCCCn1ccnc1 | 2.74% |
| NC(=NC(=O)c1ccccc1)N1CCOCC1 | -2.45% |
| O=C(OCc1ccc(Br)cc1)c1cccc(-c2nnc(-c3ccccc3)o2)c1 | 3.03% |
| CCOc1cc(C2/C(=C(/O)c3ccc(S(=O)(=O)N4CCCCC4)cc3)C(=O)C(=O)N2CCOC)ccc1O (stereo not given) | -4.72% |
| COCC(=O)Nc1c(C(=O)N2CCCC2)oc2ccccc12 | -3.81% |
| C=CCNc1ncnc2ccc(Br)cc12 | -3.86% |
| O=C(N/N=C/c1ccoc1)c1ccc(Cl)cc1Cl | -0.55% |
| Cc1cccc(C(=O)OC(C)CN2CCN(C)CC2)c1 (stereo not given) | 17.2% (active) |
| CCOc1ccccc1NS(=O)(=O)c1c[nH]c(C(=O)OC)c1 | -0.36% |
| CCn1ccnc1CN(C)C(=O)c1ccc2nc(Cc3ccc(OC)cc3)oc2c1 | -0.73% |

| SMILES | inhibition |
| --- | --- |
| CCOC(=O)N1CCC(NC(=O)CCc2ccccc2)CC1 | 2.73% |
| C=CCN1CCN(C(=O)CCCc2ccccc2)CC1 | 39.7% (active) |
| COc1nc(-c2ccc(Cl)cc2)ccc1-c1noc(-c2cccs2)n1 | -4.45% |
| CCN(CC)CCN1C(=O)C(=O)/C(=C(/O)c2ccc(OC)c(OC)c2)C1c1ccccn1 (stereo not given) | 0.07% |
| O=C(CN1C(=O)c2ccccc2S1(=O)=O)N1CCc2ccccc21 | 56.6% (active) |
| S=c1[nH]nc(-c2ccco2)n1/N=C/c1ccccc1 | 1.32% |
| COc1ccc(NC(=O)CSc2nc(C)cs2)cc1 | -1.43% |
| Cc1cnc(NC(=O)c2ccc(Cl)nc2)s1 | -0.28% |
| CN(C)c1ccc(-n2cccc2/C=N/n2cnnc2)cc1 | 54.3% (active) |
| COc1ccc(C2=NN(c3nc4ccccc4s3)C(=O)C2)cc1 | 0.61% |
| O=C(Nc1ncc2c(n1)CC(c1ccco1)CC2=O)c1ccc(Cl)cc1 (stereo not given) | 1.31% |
| CCc1nc(N2CCN(C(C)=O)CC2)c2c3c(sc2n1)CCCC3 | 0.58% |
| COc1ccc(NC(=O)NN2CCN(C)CC2)c(OC)c1 | -1.29% |
| CCCCCc1ccc(-c2ccc(OCC)cc2)nc1 | 0.91% |
| CCOc1ccc(-c2nnc(-c3ccco3)o2)cc1 | 30.8% (active) |
| CCCCCc1ccc(-c2ccc(C(=O)O)cc2)nc1 | 61.1% (active) |
| COc1cc(C(=O)OCC(=O)NC(C)CCc2ccccc2)cc(OC)c1OC (stereo not given) | 0.2% |
| Cc1onc(-c2ccccc2)c1C(=O)N1CCN(S(=O)(=O)c2ccccc2C(F)(F)F)CC1 | -1.81% |
| Nc1nnnn1/N=C/c1cccc(Br)c1 | -1.72% |
| CCOC(=O)N1CCN(C(=O)C(=O)Nc2sc3c(c2C#N)CC(C)(C)OC3)CC1 | -2.63% |
| CC(C)c1nc2ccc(C(=O)O)cc2[nH]1 | 37.9% (active) |
| O=C(Nc1ccc(Cl)cc1)c1cccc(OC(=S)N2CCOCC2)c1 | -7.8% |
| Cc1c(C(=O)N(C)CCc2cnn(C)c2)oc2c(F)cccc12 | -3.1% |
| COc1cccc(N(CC(=O)NC2CCCC2)C(=O)Cn2nnc(-c3ccc(C)o3)n2)c1 | 0.72% |

| SMILES | inhibition |
| --- | --- |
| O=C(/C=C/c1ccc2c(c1)OCO2)NCc1cn2cc(Cl)ccc2n1 | -0.84% |
| COCCNc1ccc(-c2n[nH]c(=O)c3ccccc23)cc1[N+](=O)[O-] | 1.55% |
| O=C(CN(C(=O)c1nsc(Cl)c1Cl)c1cccc(F)c1)NC1CCCC1 | -2.72% |
| Cc1ccc(C(=O)O/N=C(\N)c2ccccn2)cc1Cl | 42.5% (active) |
| Cn1cccc1-c1nc2ccccc2n1C | 2.48% |
| Cc1nc2cc3c(cc2s1)OCO3 | 5.26% |
| COc1ccc(Cl)cc1-n1c(=S)sc2c(=O)n(-c3ccc(F)cc3)c(SCC(=O)O)nc21 | -4.32% |
| CCCCCNC(=O)c1cccnc1SCC(=O)Nc1ccccc1OC | 0.66% |
| CCCS(=O)(=O)N1CCCC(C(=O)NCCN2CCCCC2C)C1 (stereo not given) | 20.8% (active) |
| Cc1cc(C)nc(/N=C2\NC(=O)CC(C(=O)O)N2c2ccc(Cl)cc2Cl)n1 (stereo not given) | 3.62% |
| O=c1c2ccccc2nc2n1C1(CCCCC1)Cc1ccccc1-2 | 4.03% |
| Nc1ccccc1SC(C[N+](=O)[O-])c1ccccc1 (stereo not given) | -4.32% |
| Cc1cc(C)nc(SCC(=O)c2ccc(Cl)cc2)n1 | -0.36% |
| Oc1c(Cl)cc(Cl)cc1/C=N/c1ncn[nH]1 | -0.17% |
| O=C(O)CSc1c2c(nc3cc(C(=O)Nc4cccc(C(F)(F)F)c4)ccc13)CCCC2 | -0.05% |
| CC1(C)SC2C(NC(=O)COc3ccccc3)C(=O)N2C1C(=O)O (stereo not given) | -3.05% |
| Cc1cc(NC(=O)c2ccccc2C)no1 | 1.41% |
| O=C(O)Cc1sc(-c2ccccc2)nc1-c1cccs1 | -2.42% |
| Cc1cc(N=Nc2ccc3ccccc3c2)ccc1O | -3.33% |
| CCC(=C/c1sc2ccc3ccccc3c2[n+]1C)/C=C1\Sc2ccc3ccccc3c2N1C | 19.1% (active) |
| O=C(CCCc1ccccc1)NCc1ccccc1 | -2.48% |
| C/C(=N\NC(=O)c1ccccc1F)c1ccccn1 | 21.6% (active) |
| OC(c1nc2ccccc2[nH]1)C(O)C(O)C(O)c1nc2ccccc2[nH]1 (stereo not given) | -0.14% |
| Cc1nc2ccc(C(=O)N(C)CC3CCCN(CCc4ccc(Cl)cc4)C3)cc2[nH]1 (stereo not given) | -8.86% |

| SMILES | inhibition |
| --- | --- |
| O=S(=O)(NC1CCCCC1N1CCN(c2ccccc2F)CC1)c1ccccc1 (stereo not given) | 2.71% |
| CCOC(=O)N1CCN(Cc2nc3c(c(=O)n(C)c(=O)n3C)n2Cc2ccccc2)CC1 | 57.6% (active) |
| COCCCNC(=O)CNC(=O)c1nn(-c2ccc(OC)cc2)c(=O)c2ccccc12 | -1.14% |
| COc1ccc(N2C(=O)NC(NS(=O)(=O)c3ccc(Cl)cc3)(C(F)(F)F)C2=O)cc1 (stereo not given) | 1.44% |
| O=C(Nc1nnc(C2CC2)s1)c1ccccn1 | 16% |
| Cc1cc(C)cc(NC(=O)NC2CCCCCCC2)c1 | -3.82% |
| CC(C)C[C@H](NC(=O)N1CCn2c1nc1ccccc12)C(=O)NC1CC1 | -4.43% |
| O=C(COc1cc2oc(=O)c3c(c2cc1Cl)CCC3)NCCCN1CCOCC1 | -0.69% |
| O=C(OC1CCOC1=O)c1ccc(-c2nc3ccccc3s2)s1 (stereo not given) | 35.8% (active) |
| CC(C)(C)OC(=O)c1c(N)n(CCCN2CCCC2=O)c2nc3ccccc3nc12 | 17.2% (active) |
| COc1ccc(/C=N/Nc2nc3ccccc3c(=O)[nH]2)cc1 | 0.73% |
| COCC1CCN(C(=O)CCc2nnc(C3(c4ccc(Cl)cc4)CCC3)o2)C1 (stereo not given) | -3.96% |
| CCOC(=O)c1cnc(SC)nc1Sc1ccc(Cl)cc1Cl | -1.52% |
| O=c1ccc(-c2ccc(S(=O)(=O)Nc3ccccc3)o2)n[nH]1 | -6.52% |
| O=C(NC1CCCCC1)C1c2ccccc2C(=O)N1Cc1ccco1 (stereo not given) | -0.31% |
| COc1ccc(NC(=O)N2CCCC2C(=O)NCc2ccccc2Cl)cc1 (stereo not given) | -3.61% |
| CCCCCc1ccc(-c2cn(Cc3ccc4ccccc4c3)nn2)cc1 | -4.93% |
| CCOc1cccc(-n2nnnc2-c2ccc(OC)cc2)c1 | 1.88% |
| COc1ccc(-c2cn3ccc(C)cc3n2)cc1 | 61.9% (active) |
| CC(C)C[C@H](NC(=O)N1CC(=O)Nc2ccccc21)C(=O)N[C@H](Cc1ccccc1)C(=O)O | -4.11% |
| CCn1cc(CN2CCC(C(=O)Nc3cccc(-c4cccc(Cl)c4)c3)CC2)cn1 | 7.07% |
| CC(C)c1nnc(NC(=O)C2CC(=O)N(CCc3ccc(F)cc3)C2)s1 (stereo not given) | -2.78% |
| COCC(C)OC(=O)c1c(N)n(CCCN2CCOCC2)c2nc3ccccc3nc12 (stereo not given) | 4.05% |
